From PubChem BioAssay
The source made the active and inactive calls.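 The calls were made as follows, unless noted: active = visually confirmed hit in the image check and inhibition above 20%; inconclusive = visually confirmed hit but inhibition not above 20%; inactive = no visual hit in the image check.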

Legend:
[1] = inhibitors of TNFa-induced NFkB p65 translocation, primary screen, imaging, HUVEC, MLSMR starter and 10KST1 sets (AID 438;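 active = inhibition above 20% together with a positive visual image hit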;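 also: compound added about 3h40 before a 20 min TNFalpha stimulation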;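 as to inhibition: signal is the nuclear over cytoplasmic p65 intensity ratio per well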); conditions: HUVEC TNFa-induced p65 nuclear translocation; cell count: measured here: nuclei count (cytotoxicity indicator), at 2.08 µM; inhibition: at 2 µM, stronger effect = higher value, 0% TNFa-plus-vehicle, 100% no-TNFa wells
[2] = inhibitors of mutant huntingtin aggregation, primary screen, imaging, exon1htt(103Q)mCFP cells, high-content imaging (AID 483;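 active = visual image review flags a hit and inhibition of aggregation exceeds 20%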;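 also: compound exposure lasted 3 days before fixation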;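 as to nuclei count: percent of the per-plate median nuclei count of sample wells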); conditions: exon1htt(103Q)mCFP cell line, aggregate imaging, at 2 µM; inhibition of aggregation: stronger effect = higher value; nuclei count: measured here: cell count, toxicity
[3] = inhibitors of E-selectin induction by TNFa, primary screen, imaging, HUVEC, immunofluorescence, MLSMR starter and 10KST1 sets (AID 487); conditions: HUVEC TNFalpha-induced E-selectin immunofluorescence imaging, at 2 µM; inhibition: stronger effect = higher value; nuclei count: measured here: cell number, toxicity;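 as to inhibition: signal is fraction of cell area covered by stained E-selectin grains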;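 as to nuclei count: 100% = median nuclei count of all wells on the same plate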
[4] = target: Voltage-gated potassium channel subunit beta-2 (Rattus norvegicus) (UniProt P62483); experiment: KvBeta enzyme negative modulators, primary screen, biochemical, NADPH fluorescence (AID 622;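 active = fluorescence slope higher than the sample average by over 3 SD, cut at about -0.22 in these data, passing the limit was not always enough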;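 also: slope of raw intensity against log time taken from 70 to 1610 s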); conditions: recombinant KvBeta, 4-cyanobenzaldehyde reduction, at 10 µM, stronger effect = higher value
[5] = target: Voltage-gated potassium channel subunit beta-2 (Rattus norvegicus) (UniProt P62483); experiment: KvBeta positive modulators, primary screen, biochemical, NADPH fluorescence (AID 623;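 active = NADPH fluorescence slope more negative than the mean of all samples by about 3 SD, 99.7% confidence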;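 also: fluorescence intensity change per second fitted from 20 to 320 s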); conditions: Recombinant KvBeta, NADPH fluorescence decrease slope, 10 min; at 10 µM; stronger effect = lower value
[6] = target: Alpha-2C adrenergic receptor (Homo sapiens) (UniProt P18825); experiment: modulators of alpha2C/GIRK thallium flux, primary screen, cell-based, HEK293 alpha2C/GIRK1/2 (AID 624;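 active = fluorescence slope after compound addition differing from the mean of all screened samples at 99.7% confidence, in either direction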;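 also: slope of fluorescence ratio to pre-addition baseline per second over 15 to 24 s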); conditions: thallium flux BTC fluorescence, at 10 µM, actives lie on both sides
[7] = inhibitors of Sendai virus-induced IRF3 signaling, primary screen, TLR/RLR signaling modifier project, cell-based, Sendai virus stimulus, luciferase, 10K MLSCN set (AID 602276;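 active = inhibition at or above 50% at 10 µM; inactive = inhibition below 50%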;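 also: firefly luciferase from ISG56 promoter only with Renilla not read in this screen; 0% = Sendai virus plus DMSO and 100% = medium plus DMSO without virus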); conditions: HEK293 RL24 IRF3 luciferase reporter, at 10 µM, stronger effect = higher value
[8] = inhibitors of poly I:C-induced TLR3 signaling, primary screen, cell-based, poly I:C stimulus, luciferase, 10K MLSCN set (AID 602277;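 active = inhibition of the reporter signal at or above 50%; inactive = inhibition below 50%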); conditions: HEK293-TLR3 RL24 IRF3 luciferase reporter, at 10 µM, stronger effect = higher value

Voltage-gated potassium channel subunit beta-2 (Rattus norvegicus), sequence (P62483 whole entry, looked up): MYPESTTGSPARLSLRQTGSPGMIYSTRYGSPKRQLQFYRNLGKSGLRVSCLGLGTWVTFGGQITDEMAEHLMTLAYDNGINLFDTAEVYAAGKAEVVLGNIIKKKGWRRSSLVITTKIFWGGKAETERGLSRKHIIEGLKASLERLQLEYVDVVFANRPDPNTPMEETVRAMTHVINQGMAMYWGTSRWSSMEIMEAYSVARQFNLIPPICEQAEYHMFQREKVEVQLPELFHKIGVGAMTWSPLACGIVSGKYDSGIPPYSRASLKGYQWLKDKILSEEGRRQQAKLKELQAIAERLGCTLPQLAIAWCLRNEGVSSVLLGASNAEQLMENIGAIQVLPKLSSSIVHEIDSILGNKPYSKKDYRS
Alpha-2C adrenergic receptor (Homo sapiens), sequence (P18825 whole entry, looked up): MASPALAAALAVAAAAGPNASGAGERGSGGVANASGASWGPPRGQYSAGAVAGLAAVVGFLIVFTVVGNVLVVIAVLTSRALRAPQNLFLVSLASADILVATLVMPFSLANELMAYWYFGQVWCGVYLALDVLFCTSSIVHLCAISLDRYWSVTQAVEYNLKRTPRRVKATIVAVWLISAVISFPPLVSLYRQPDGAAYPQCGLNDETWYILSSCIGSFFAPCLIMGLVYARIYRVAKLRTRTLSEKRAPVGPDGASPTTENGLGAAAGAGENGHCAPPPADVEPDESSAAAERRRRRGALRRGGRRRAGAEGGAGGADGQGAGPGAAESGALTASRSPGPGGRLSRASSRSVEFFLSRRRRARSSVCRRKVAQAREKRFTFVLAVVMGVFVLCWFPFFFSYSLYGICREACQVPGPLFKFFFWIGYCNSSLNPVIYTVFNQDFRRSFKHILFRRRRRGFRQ

| Compound | cell count [1] | inhibition [1] | inhibition of aggregation [2] | nuclei count [2] [%] | inhibition [3] | nuclei count [3] [%] | fluorescence slope [4] | NADPH fluorescence slope [5] | slope [6] | inhibition [7] | inhibition [8] |
| --- | --- | --- | --- | --- | --- | --- | --- | --- | --- | --- | --- |
| O=C(CCC(=O)N(c1cccc(F)c1)C(C(=O)NC1CCCC1)c1ccncc1)Nc1cccnc1 (centres undefined) | 465 | 0.6% (inactive) | -8.2% (inactive) | 70.3 | -32.3% (inactive) | 108 | -0.5 (inactive) | -3.7e-05 (inactive) | 0.00449 (inactive) | 18.8% (inactive) | 20.4% (inactive) |
| O=C1CC(c2cccnc2)c2cc3c(cc2N1)OCO3 (centres undefined) | 451 | -1.2% (inactive) | -3.3% (inactive) | 104 | -79.3% (inactive) | 102 | -0.527 (inactive) | -6.9e-06 (inactive) | 0.00697 (inactive) | 0.756% (inactive) | 25% (inactive) |
| CCC1(CC)C(=O)N(C)C(=O)NC1=NCc1ccccc1 | 512 | -4.7% (inactive) | -9.9% (inactive) | 107 | 24.4% (inactive) | 96.9 | -0.334 (inactive) | 2e-05 (inactive) | 0.0048 (inactive) | 18.2% (inactive) | 12.1% (inactive) |
| CCCOc1ccccc1NC(=O)c1ccc(N)cc1 | 428 | 7% (inactive) | 6.7% (inactive) | 106 | -137% (inactive) | 114 | -0.396 (inactive) | -4.2e-05 (inactive) | 0.00363 (inactive) | 11.3% (inactive) | 18.2% (inactive) |
| O=C(NC1CCCCC1)c1nc2c(nnn2Cc2ccccc2Cl)c(=O)[nH]1 | 584 | 8.8% (inactive) | 17.1% (inactive) | 85.3 | 7.2% (inactive) | 105 | -0.525 (inactive) | -2.9e-05 (inactive) | 0.0047 (inactive) | 3.13% (inactive) | 6.18% (inactive) |
| Cn1c(=O)[nH]c(=O)c2c1nc(NCCCn1ccnc1)n2Cc1ccccc1 | 433 | 0.3% (inactive) | -7.8% (inactive) | 130 | -46.4% (inactive) | 119 | -0.603 (inactive) | -3.4e-05 (inactive) | 0.00342 (inactive) | -9.45% (inactive) | -6.06% (inactive) |
| O=C(O)C1CC=CCC1C(=O)Nc1cccc(F)c1 (centres undefined) | 446 | 5.9% (inactive) | -9.5% (inactive) | 112 | 0.8% (inactive) | 116 | -0.432 (inactive) | -2.5e-05 (inactive) | 0.00329 (inactive) | 10.2% (inactive) | 31.8% (inactive) |
| CC(=O)c1cc2c(cc1NC(=O)CN1CCN(C(=O)c3ccco3)CC1)OCO2 | 410 | -6.1% (inactive) | 13.3% (inactive) | 44.6 | -58.5% (inactive) | 113 | -0.548 (inactive) | -3.4e-05 (inactive) | 0.00807 (inactive) | 4.38% (inactive) | 25.7% (inactive) |
| CCCC(=O)Nc1cc(-c2nnc(OC)c3ccccc23)ccc1N1CCOCC1 | 385 | -9.8% (inactive) | -2% (inactive) | 105 | -14.8% (inactive) | 112 | -0.522 (inactive) | -3.3e-06 (inactive) | 0.00489 (inactive) | 22.9% (inactive) | 27.2% (inactive) |
| O=C(NCC(c1cccnc1)N1CCN(c2ccc(F)cc2)CC1)OCc1ccccc1 (centres undefined) | 568 | -6.4% (inactive) | -3.7% (inactive) | 128 | -34.3% (inactive) | 126 | -0.605 (inactive) | 7e-06 (inactive) | 0.00599 (inactive) | 17.1% (inactive) | 1.38% (inactive) |
| Cc1ccc(-c2cn3cccnc3n2)cc1NC(=O)c1ccc(Br)o1 | 420 | 4.7% (inactive) | 30.5% (inactive) | 66.8 | -274% (inactive) | 103 | -0.0541 (active) | 1.6e-06 (inactive) | 0.00595 (inactive) | -11.9% (inactive) | -53% (inactive) |
| COCCOC(=O)c1cc(C(=O)c2cc(F)ccc2O)coc1=N | 473 | -11.2% (inactive) | 8.5% (inactive) | 107 | -92.3% (inactive) | 115 | -0.597 (inactive) | -1.1e-05 (inactive) | 0.00549 (inactive) | 6.76% (inactive) | 11% (inactive) |
| Cc1cc(=O)oc2ccc(OCC(=O)N(Cc3ccc(F)cc3)Cc3ccco3)cc12 | 751 | 2.2% (inactive) | -0.1% (inactive) | 95.6 | -150% (inactive) | 107 | -0.493 (inactive) | 2.4e-05 (inactive) | 0.00494 (inactive) | -10.8% (inactive) | -19% (inactive) |
| CC1CCC(NC(=O)C2CCN(c3cnccn3)CC2)CC1 (centres undefined) | 579 | -52% (inactive) | -0.6% (inactive) | 102 | -108% (inactive) | 116 | -0.575 (inactive) | -6.7e-05 (inactive) | 0.00693 (inactive) | -0.638% (inactive) | -2.17% (inactive) |
